In the library only some 3.3% were active in any assay of this set; here they are far more common.
WRN helicase inh – blocks human WRN helicase | Q14191 | WRN helicase unwinding, fluorescent forked duplex, kinetic | Potency, µM (top dose mostly 114 µM), for the others: at the highest dose activity change, negative = inhibition, most hits filed as inhibitors | hit rate 0.46% among 360,000 | AID 651768; note: potency is the fitted concentration of half-maximal effect; nearly all actives have a fitted effect of over 55% in size
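Screening of the MLSMR collection measured strand separation of a quenched forked DNA duplex (100 nM) by 20 nM WRN with 2 mM ATP, all final. Compounds were preincubated with enzyme 15 min at room temperature.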
PI5P4K alpha inh – blocks human PI5P4K alpha kinase activity; P48426; PI5P4Kalpha enzyme, ADP-Glo luminescence, 60 min; stronger effect = lower value; max response, %; hit rate 1.2% among 330,000; AID 652105; active = max response of -50% or lower; inconclusive = between -30% and -50%; inactive = -30% or higher; note: value at the top dose of about 77 µM
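PI5P4Kalpha ADP-Glo assay; 5 microM ATP final; 60 min RT reaction; HEPES pH 7.4/EGTA/CHAPS, 5% DMSO; controls lacking substrate or enzyme; luminescent end-point.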
PLK1 PBD block – blocks phosphopeptide binding to human PLK1 polo-box domain | P53350 | Plk1 PBD binding of FITC phosphopeptide, fluorescence polarization | Potency, µM, for inactives: max response, negative = inhibition, usual class: inhibitors | hit rate 2.8% among 360,000; note: potency is the fitted concentration of half-maximal effect; series mostly up to about 57 µM; nearly all actives have a fitted effect of over 65% in size
USP2a block – USP2a (human) protease inhibition. hit rate 0.01% among 330,000. Potency, µM (highest dose often 38.3 µM), for the others: at the top dose activity change, negative = inhibition, most hits filed as inhibitors. AID 463254. USP2 core, Ub-CHOP2 coupled fluorogenic reporter, 485/531;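 note: potency is the fitted concentration of half-maximal effect; plate controls were DMSO wells for no effect and full inhibition by NEM control for full effect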
Target sequence (O75604 whole entry, looked up): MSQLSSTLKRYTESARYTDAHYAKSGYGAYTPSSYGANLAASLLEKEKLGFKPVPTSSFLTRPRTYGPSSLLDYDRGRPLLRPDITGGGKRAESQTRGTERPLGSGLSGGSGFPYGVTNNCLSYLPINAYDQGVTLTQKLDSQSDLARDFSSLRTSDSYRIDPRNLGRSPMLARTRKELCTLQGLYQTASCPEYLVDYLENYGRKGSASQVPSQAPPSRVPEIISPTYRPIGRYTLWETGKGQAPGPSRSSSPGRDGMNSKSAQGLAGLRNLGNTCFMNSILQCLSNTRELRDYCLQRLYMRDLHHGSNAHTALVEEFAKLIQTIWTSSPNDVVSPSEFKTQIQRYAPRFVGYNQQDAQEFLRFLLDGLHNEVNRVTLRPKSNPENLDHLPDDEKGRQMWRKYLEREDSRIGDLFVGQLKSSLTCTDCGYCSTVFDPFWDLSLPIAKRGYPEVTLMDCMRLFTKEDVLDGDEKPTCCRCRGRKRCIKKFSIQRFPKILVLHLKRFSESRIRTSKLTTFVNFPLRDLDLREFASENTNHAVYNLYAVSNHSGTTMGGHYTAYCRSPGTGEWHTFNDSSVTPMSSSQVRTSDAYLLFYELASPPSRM
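USP2 core (10nM final) preincubated 30min RT with compound in 20mM Tris-HCl pH 8.0, 2mM CaCl2, 2mM beta-mercaptoethanol, 0.05% CHAPS; 25nM Ub-CHOP2 plus 25nM reporter substrate added, fluorescence (Ex485/Em531) read after 60min.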
USP1-UAF1 inh – USP1/UAF1 (human) deubiquitinase inhibition | hit rate 0.23% among 390,000 | recombinant USP1/UAF1, Ub-Rhodamine cleavage fluorescence | AID 743255 | Potency, µM (titrated, usually from 57.1 µM), for the others: top-dose activity change, negative = inhibition, most hits filed as inhibitors | O94782; note: potency is the fitted concentration of half-maximal effect; nearly all actives have a fitted effect of over 60% in size
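USP1/UAF1 complex (1 nM) preincubated 15 min at room temperature with compound, then Ub-Rho substrate (150 nM final) added. Kinetic fluorescence at 480/540 nm over 6 reads at 60 s intervals; 50 mM HEPES pH 7.8, 0.5 mM EDTA, 0.1 mg/ml BSA, 1 mM TCEP, 0.01% Tween-20.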
* hit, by the source's call; [ ] = remark or other dose. Unless noted, calls come from the whole dose curve; as a rule, active = well fitted curve in the direction sought with a large enough effect; inconclusive = small, poorly fitted or top-dose-only effect, or another doubt; inactive = no such curve, though single readings can be large; an effect the other way counts as inactive or inconclusive. Unless noted, % is set by controls: 0 for no effect and ±100 for the full control effect.

`CCC(=O)Nc1nc(=S)ss1` gave WRN helicase inh inconclusive, PI5P4K alpha inh inconclusive, PLK1 PBD block 21µM*, USP2a block 0% and USP1-UAF1 inh -5%.
For S=C(CSc1ccccc1)Nc1cccc2ccccc12 the results were WRN helicase inh 4%, PI5P4K alpha inh 3, PLK1 PBD block 11µM* and USP1-UAF1 inh -4%.
`O=C(Nc1ccc(N2CCOCC2)cc1)c1ccc2nc(-c3ccco3)c(-c3ccco3)nc2c1` gave WRN helicase inh -9%, PLK1 PBD block -10%, USP2a block -2% and USP1-UAF1 inh -4%.
`CC1=C(C(=O)O)N2C(=O)C(NC(=O)c3ccc(F)cc3)C2SC1` (stereo unspecified) gave WRN helicase inh 4%, PI5P4K alpha inh -22, PLK1 PBD block 24µM*, USP2a block 0% and USP1-UAF1 inh -9%.
`CCCCN(C(=O)c1cc(Cl)nc2ccccc12)c1c(N)n(CCCC)c(=O)[nH]c1=O` gave WRN helicase inh -15%, PI5P4K alpha inh 4, PLK1 PBD block -14%, USP2a block 2% and USP1-UAF1 inh -5%.
Screening O=[N+]([O-])c1ccc(N/N=C/c2ccccc2)c(F)c1 returned WRN helicase inh 2%, PI5P4K alpha inh 17, PLK1 PBD block 2%, USP2a block -1% and USP1-UAF1 inh -17%.
`Fc1cccc(CN2CCc3nc(Nc4ccc5c(c4)OCCO5)ncc3C2)c1F` gave USP1-UAF1 inh -15%.
For Cc1ccc(-n2c(N)c(C(N)=O)sc2=S)c(C)c1 the results were WRN helicase inh -31%, PI5P4K alpha inh inconclusive, PLK1 PBD block 6.7µM*, USP2a block 1% and USP1-UAF1 inh -10%.
Screening O=C(O)CCN1C(=O)c2ccc(NC(=O)CSc3ccccc3)cc2C1=O returned WRN helicase inh -6%, PI5P4K alpha inh -12, PLK1 PBD block 27µM*, USP2a block 0% and USP1-UAF1 inh -16%.
Screening O=c1[nH]c(/C=C\c2cccnc2)c([N+](=O)[O-])c(=O)[nH]1 returned WRN helicase inh -22%, PI5P4K alpha inh inconclusive, PLK1 PBD block 27µM*, USP2a block -2% and USP1-UAF1 inh -7%.
Screening O=C1CCCC(=NCc2ccco2)C1 returned WRN helicase inh -2%, PLK1 PBD block -9%, USP2a block -1% and USP1-UAF1 inh -10%.
`Cc1[nH]n(-c2ccccc2)c(=S)c1C=Nc1cccc([N+](=O)[O-])c1` gave WRN helicase inh -19%[57.1 µM], PI5P4K alpha inh -105*, PLK1 PBD block 3.4µM*, USP2a block -1% and USP1-UAF1 inh -17%.
Screening O=C(NC1CC1)c1ccc(NC(=O)C2CCCC2)cc1 returned WRN helicase inh -3%, PI5P4K alpha inh -1, PLK1 PBD block -3% and USP1-UAF1 inh -28%.
`O=C(/C=C/c1ccco1)Nc1cccc2cccnc12` gave WRN helicase inh inconclusive, PI5P4K alpha inh -82*, PLK1 PBD block -8%, USP2a block -1% and USP1-UAF1 inh inconclusive.
Screening CC(C)c1cc(C(=O)Nc2sc3c(c2C#N)CCC3)no1 returned WRN helicase inh -10%, PLK1 PBD block 24µM*, USP2a block 6% and USP1-UAF1 inh -13%.
CC(C)Oc1ccc(C(=O)N2CCN(c3nc4c(F)cc(F)cc4s3)CC2)cc1 was read as USP1-UAF1 inh -11%.
`O=C(Cc1ccsc1)Nc1ccccc1F` gave WRN helicase inh 0%, PI5P4K alpha inh 0, PLK1 PBD block 27µM*, USP2a block 2% and USP1-UAF1 inh -18%.
`N#Cc1ccc2c(c1)C[C@]1(c3ccsc3)Oc3c(c(=O)oc4ccccc34)C2O1` gave USP2a block 0%[7.66 µM].
`Clc1ccc(CO/N=C2\CCCc3nonc32)cc1` gave WRN helicase inh 2%, PI5P4K alpha inh -15, PLK1 PBD block 21µM*, USP2a block 4% and USP1-UAF1 inh -4%.
For O=C1NC(=S)N/C1=C/c1cccc([N+](=O)[O-])c1O the results were WRN helicase inh -18%, PI5P4K alpha inh -89*, PLK1 PBD block -16%, USP2a block 2% and USP1-UAF1 inh -26%.
`COc1ccc(-n2cccc2/C=C2/NC(=O)N(c3cccc(Cl)c3)C2=O)cc1` gave WRN helicase inh -6%, PI5P4K alpha inh -12, PLK1 PBD block -15%, USP2a block 0% and USP1-UAF1 inh -1%.
`Cc1nccc2oc(=O)c(NC(=O)c3ccc(Cl)cc3)cc12` gave WRN helicase inh -3%, PI5P4K alpha inh 0, PLK1 PBD block -6%, USP2a block 3% and USP1-UAF1 inh -23%.
For O=S1(=O)c2ccccc2N(Cc2ccccc2F)c2ccccc21 the results were USP1-UAF1 inh -5%.
Screening CCCCN1C(=O)/C(=C2\SC(N3CCCCC3)=NC2=O)c2ccccc21 returned WRN helicase inh -10%, PI5P4K alpha inh -6, PLK1 PBD block 24µM*, USP2a block 2% and USP1-UAF1 inh -17%.
`Cc1nc2cc(NC(=O)N3CCN(c4ccccn4)CC3)ccc2o1` gave WRN helicase inh 2%, PLK1 PBD block -6% and USP1-UAF1 inh -8%.
For CC(C)(C)NC(=O)C(c1ccccc1)n1c(=O)c(-c2ccco2)nc2ccccc21 (stereo unspecified) the results were WRN helicase inh -11%, PI5P4K alpha inh -54* and PLK1 PBD block inconclusive.
`CCOc1ccc(CNC(=O)CCS(=O)(=O)c2cc3c(cc2Cl)NC(=O)CO3)cc1OC` gave USP1-UAF1 inh -11%.
Screening COC(=O)CC1C(=O)NCCN1C(=S)Nc1ccccc1 (stereo unspecified) returned WRN helicase inh 3%, PI5P4K alpha inh -3, PLK1 PBD block -6%, USP2a block 0% and USP1-UAF1 inh -15%.
`COC(=O)c1ccccc1S(=O)(=O)C(C)(C)C` gave WRN helicase inh 13%, PI5P4K alpha inh -8, PLK1 PBD block 24µM*, USP2a block 1% and USP1-UAF1 inh -9%.
For O=C(CSc1ccccn1)N1CCN(c2ccccc2)CC1 the results were WRN helicase inh -3%, PLK1 PBD block 21µM*, USP2a block 0% and USP1-UAF1 inh -2%.
Screening O=C(CCSc1ccccc1)Nc1ncccn1 returned WRN helicase inh -11%, PLK1 PBD block -9%, USP2a block 2% and USP1-UAF1 inh inconclusive.

From PubChem
